# Source: PubChem BioAssay (several laboratories)
# Most compounds without a hit are left out; they make up all but 0.82% or so of the library.
# RecA splice inh = Mtb RecA intein splicing inhibitors, primary screen, biochemical, fluorescence, HTS | inhibition, % (test concentration not listed) | actives 0.75% (n = 290,000) | cell-free RecA intein splicing | Protein RecA (Mycobacterium tuberculosis (strain ATCC 25618 / H37Rv)), P9WHJ3; in the data active = inhibition above about 30%;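 note: 0% = vehicle wells and 100% = reference inhibitor control wells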
# FadD28 binding = inhibitors of FadD28 bisubstrate probe binding, primary screen, biochemical, fluorescence polarization, single point; inhibition, % at 12.5 µM; actives 0.22% (n = 360,000); Mycobacterium tuberculosis FadD28 fatty-acid-AMP ligase; in the data active = inhibition above about 8.5%, passing the limit was not always enough
# BioA inh = M. tuberculosis BioA enzyme inhibitors, primary screen, biochemical, plate reader, single point, HTS; inhibition, % at 9.99 µM; purified M. tuberculosis BioA enzyme; AID 602481, 2012; 7,8-diaminopelargonic acid synthase BioA (Mycobacterium tuberculosis); actives 0.096% (n = 360,000); in the data active = inhibition above about 40%
# Mtb UGM inh = M. tuberculosis UGM enzyme inhibitors, primary screen, biochemical, fluorescence polarization, single point; actives 0.06% (n = 320,000); inhibition, % at 10 µM; UDP-galactopyranose mutase (Mycobacterium tuberculosis (strain ATCC 25618 / H37Rv)), …; purified UGM, fluorescence polarization probe displacement; in the data active = inhibition above about 10%, passing the limit was not always enough
# Rv3671c inh = Rv3671c serine protease inhibitors, primary screen, biochemical, fluorescence polarization, M. tuberculosis H37Rv; P9WHR9; inhibition, % at 5.96 µM; actives 0.048% (n = 320,000); AID 2606, 2010; in the data active = inhibition above about 38%;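 note: extracellular domain of Rv3671c used as enzyme; 0% = enzyme with DMSO and 100% = no enzyme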
# Yp Topo-I inh = Yersinia pestis topoisomerase I inhibitors, primary screen, biochemical, cleavage product accumulation, plate reader, single point; DNA topoisomerase I (Yersinia pestis CO92); Y. pestis Topo-I cleavage product accumulation; activity, % at 10 µM; actives 0.064% (n = 360,000); AID 504884, 2011; in the data active = activity above about 50%, passing the limit was not always enough
# GFP chromo cs = counter-screen: blocks GFP chromophore formation, dose response, counter-screen, biochemical, fluorescence, homogeneous; EC50, µM; cell-free GFP chromophore formation; actives 83% (n = 2,100); shares compounds with RecA splice inh; call rule not given here
# An asterisk follows results filed as active; nt = no result shown.
SMILES,RecA splice inh,FadD28 binding,BioA inh,Mtb UGM inh,Rv3671c inh,Yp Topo-I inh,GFP chromo cs
Cc1ccc(C2CC(c3cccs3)=NN2C(=O)CCl)cc1 (centres undefined),82*,-1,-3,4,2,19,3.8*
Cc1c(C)n(O)c2ccc3nonc3c12,56*,-1,2,5,3,-5,24*
CC(=O)N(C)C[C@H]1Oc2ncc(-c3cccc(C#N)c3)cc2C(=O)N([C@@H](C)CO)C[C@@H]1C,nt,nt,0,nt,nt,nt,nt
N#CC(c1ccccc1)c1cnccn1 (centres undefined),33*,-3,-2,1,-1,-4,>38
CCOc1ccc(S(=O)(=O)Nc2cc(SCC(=O)O)c(O)c3ccccc23)cc1,96*,1,0,1,nt,-5,8.9*
COc1ccc(/C=C/C(=O)c2ccccc2)cc1COc1ccc(F)cc1,41*,-5,nt,5,-10,31,>38
C[C@H]1CN([C@@H](C)CO)S(=O)(=O)c2ccc(C3=CCCCC3)cc2O[C@@H]1CN(C)C(=O)Cc1cccnc1,nt,nt,2,nt,nt,nt,nt
COc1ccccc1NC(=O)N1C[C@@H](O)COC[C@H]2O[C@H](CC(=O)NCCc3ccccc3)CC[C@@H]21,nt,nt,-4,nt,nt,nt,nt
CCC(=O)N(C)C[C@@H]1Oc2cc(C#CCN(C)C)ccc2S(=O)(=O)N([C@@H](C)CO)C[C@@H]1C,nt,nt,0,nt,nt,nt,nt
O=C1C=C(N2CCOCC2)c2ccccc2C1=O,97*,2,-3,0,-160,1,0.56*
Cc1ccc(S(=O)(=O)NCC2CCC(C(=O)NCCCN3CCOCC3)CC2)cc1 (centres undefined),1,-3,0,-2,2,-1,>38
COC(=O)c1[nH]c(=O)c2ccccc2c1O,81*,-3,-1,3,-29,-2,15*
COc1ccc(NC(=O)Nc2cccc([N+](=O)[O-])c2)cc1Cl,-3,16*,2,-3,-15,-18,nt
C[C@@H]1CN([C@H](C)CO)C(=O)CCCn2cc(nn2)CO[C@H]1CN(C)Cc1cccc(O)c1,nt,nt,-1,nt,nt,nt,nt
CCCCCCCCCCOC(=O)Cn1c(COc2ccccc2)[n+](C)c2ccccc21,47*,-36,37,0,3,-17,12*
CN1CCc2cc3c(c4c2C1Cc1ccccc1-4)OCO3 (centres undefined),55*,0,-1,4,-46,-11,0.87*
C=CCN1C(=O)/C(=C\c2cccc(OC(=O)c3ccco3)c2)SC1=S,4,nt,0,2,0,5,nt
C[C@H]1CN([C@@H](C)CO)C(=O)Cc2cc(NS(=O)(=O)c3ccc(F)cc3)ccc2O[C@@H]1CN(C)C(=O)Nc1ccc(C(F)(F)F)cc1,nt,nt,4,nt,nt,nt,nt
CC1=NNC(=O)/C1=C\c1cn(-c2ccccc2)nc1-c1cccs1,97*,0,nt,-1,-10,-4,2.8*
CC(C)c1nnc(NC(=O)CS(=O)(=O)Cc2ccccc2)s1,3,-1,nt,1,6,3,nt
CCCNC(=O)N(C)C[C@@H]1Oc2ncc(-c3cccc(C#N)c3)cc2C(=O)N([C@H](C)CO)C[C@@H]1C,nt,nt,0,nt,nt,nt,nt
CC(C)NC(=O)Nc1ccc2c(c1)C(=O)N([C@H](C)CO)C[C@@H](C)[C@H](CN(C)C(=O)CCCN(C)C)OCCCC[C@@H](C)O2,nt,nt,0,nt,nt,nt,nt
Fc1ccc(-[n+]2nc(Nc3ccccc3)sc2-c2c3ccccc3cc3ccccc23)cc1,49*,-9,-1,-1,4,-25,16*
Cc1ccc(-n2c(N)c(C#N)c(-c3ccccc3)c(C#N)c2=O)cc1,-1,0,0,2,2,-8,nt
Clc1ccc(Sc2oc(/C=N/n3cnnc3)cc2Br)cc1,63*,-5,-1,1,-1,7,22*
SMILES,RecA splice inh,FadD28 binding,BioA inh,Mtb UGM inh,Rv3671c inh,Yp Topo-I inh,GFP chromo cs
O=c1cc(-c2cccc3ccccc23)[nH][nH]1,93*,-3,0,2,6,-12,3.5*
CCC(=O)Nc1ccc2c(c1)C(=O)N(C)C[C@H](OC)[C@@H](C)CN(C(=O)C1CCC1)[C@@H](C)CO2,nt,nt,1,nt,nt,nt,nt
Oc1ccccc1C=Nc1cccc2ccccc12,2,-4,-2,2,-6,0,nt
CCCCCCCCCCCCCCCC[N+](C)(C)C,36*,24*,20,-3,10,-8,23*
O=C(OCn1ncc(Br)c(Br)c1=O)c1ccccc1Cl,64*,1,-1,3,-9,1,1.8*
O=C(CN1C(=O)S/C(=C\C=C\c2ccccc2)C1=O)Nc1ccccc1C(=O)O,60*,0,nt,-2,-20,4,10*
COC(=O)c1sc(N)c(C(=O)OC)c1COC(=O)c1c(C)noc1C,3,-1,0,-1,-19,5,nt
CCc1ccc(S(=O)(=O)/N=C2\C=C(Nc3ccc(C(=O)O)cc3)C(=O)c3ccccc32)cc1,91*,5,1,-1,-176,4,0.24*
Cn1[nH]c(CSc2ccc(Cl)cc2)cc1=O,93*,1,nt,-2,-9,1,27*
CCCNC(=O)N[C@@H]1CC[C@@H](CC(=O)NCCc2ccccc2)O[C@H]1CO,nt,nt,-4,nt,nt,nt,nt
COc1cccc(/C=N/n2c(C)nc3ccccc32)c1OC,2,-5,0,-1,-2,2,nt
O=C(Oc1ccc(Br)cc1)C1CC(=O)N(c2ccc(F)cc2)C1 (centres undefined),37*,0,1,2,-2,10,35*
Oc1[nH]c2ccc(Br)cc2c1N=NC(=S)N1CCOCC1,47*,-1,2,3,10,-2,>38
COc1cc(/C=C2/SC(=S)NC2=O)ccc1OS(=O)(=O)c1ccc(C)cc1,36*,-12,nt,-2,-24,-5,23*
O=C1C(Cl)=C(N2CCC(C(=O)O)CC2)C(=O)c2ccccc21,50*,2,nt,-1,-100,-5,13*
COc1ccc(-c2ccc(OC)c([C@H]3[C@H]4C=CC[C@@H](C)[C@@H]4C(=O)N3Cc3ccccc3)c2)cc1OC,1,1,1,4,-5,9,nt
CC(=O)N1[C@@H]2c3ccc(-c4cncnc4)c(=O)n3C[C@@H]2[C@@H](CO)[C@@H]1C(=O)NCc1ccccc1Cl,nt,nt,12,nt,nt,nt,nt
COc1ccc(NC(=O)N(C)C[C@H]2Oc3c(NS(=O)(=O)c4cn(C)cn4)cccc3C(=O)N([C@@H](C)CO)C[C@H]2C)cc1,nt,nt,0,nt,nt,nt,nt
COc1ccc(-c2csc(Nc3ccc(S(N)(=O)=O)cc3)n2)cc1,9,-3,-2,-4,4,-22,nt
